Screens deposited in PubChem BioAssay by National Center for Advancing Translational Sciences (NCATS).
TGFb SMAD3 inh = inhibitors of TGF-b signaling. AID 588855. Potency, µM (doses to about 46.1 µM), actives largely listed as inhibitors. HepG2 CAGA-GFP TGF-b/SMAD3 reporter, GFP fluorescence, 18 h; TGF-beta stimulated, 500 pg/mL final. 1.2% of 410,000 active; also: nearly all actives have a fitted effect of over 65% in size
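First, reporter cells (HEPG2 CAGA-GFP) rested 2 h at 37 degrees C. Next, compounds were pinned in and TGF-beta added to 500 pg/mL final. After 18 h, GFP was imaged per cell and summed per well.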
DT40 TDP1 CPT = growth inhibition of DT40 Tdp1-/-;hTDP1 cells with camptothecin (screen for TDP1 inhibitors). chicken DT40 Tdp1-/-;hTDP1 cells + 20 nM CPT, ATP luminescence, 48 h. Potency, µM (series often up to 46.2 µM), usual class: inhibitors. 12% of 420,000 active; also: nearly all actives have a fitted effect of over 55% in size
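Chicken DT40 Tdp1-/- cells stably complemented with human TDP1 were seeded at 400 cells/well in medium containing 20 nM camptothecin, exposed to pin-transferred compounds, and grown at 37 °C for at least 48 hr. Viability was read as ATP luminescence.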
TDP1 block = inhibitors of human tyrosyl-DNA phosphodiesterase TDP1. recombinant TDP1, AlphaScreen DNA substrate cleavage. Potency, µM (top dose mostly 130 µM), actives largely listed as inhibitors. 0.28% of 350,000 active; also: nearly all actives have a fitted effect of over 40% in size
Target sequence (Q9NUW8 whole entry, looked up): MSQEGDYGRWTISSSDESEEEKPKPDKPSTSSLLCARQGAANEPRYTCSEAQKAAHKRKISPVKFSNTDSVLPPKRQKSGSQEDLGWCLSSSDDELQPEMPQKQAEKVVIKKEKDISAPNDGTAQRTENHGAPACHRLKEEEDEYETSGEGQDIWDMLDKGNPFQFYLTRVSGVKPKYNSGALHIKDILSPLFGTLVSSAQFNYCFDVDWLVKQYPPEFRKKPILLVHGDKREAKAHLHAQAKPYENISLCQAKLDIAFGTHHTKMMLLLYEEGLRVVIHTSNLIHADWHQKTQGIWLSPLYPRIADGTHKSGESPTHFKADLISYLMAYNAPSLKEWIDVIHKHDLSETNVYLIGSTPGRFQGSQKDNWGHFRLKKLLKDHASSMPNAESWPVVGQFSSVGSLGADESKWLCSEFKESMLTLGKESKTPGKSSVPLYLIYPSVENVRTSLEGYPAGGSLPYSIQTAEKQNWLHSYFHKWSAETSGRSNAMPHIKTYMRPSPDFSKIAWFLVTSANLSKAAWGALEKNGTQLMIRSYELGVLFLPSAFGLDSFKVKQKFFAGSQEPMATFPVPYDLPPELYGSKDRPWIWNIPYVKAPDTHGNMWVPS
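AlphaScreen read-out: signal falls as enzyme removes the 3' tyrosine-FITC from a 5'-biotinylated DNA oligo (15 nM, 5 min, RT). Enzyme was E. coli-made recombinant Tdp1 at 1 nM, exposed to compound for 15 min beforehand; beads 10 ug/ml, 10 min.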
IL1B secr inh = blocks inflammasome-driven IL-1 beta release | THP-1 LPS/ATP IL-1B secretion, AlphaLISA, 16 h; hits give low values | activity change, % at 57.5 µM | 4.7% of 360,000 active | AID 743279; in the data active = activity change below about -50%; inconclusive = mostly about -30% to -49%
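Secreted IL-1B measured by AlphaLISA bead assay after 16 h compound exposure of THP-1 cells; compounds (final up to 57.5 uM) added 1 h before LPS (250 ng/mL) and ATP (1.25 mM) stimulation; lower signal means less secretion.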
HepG2 viability = counter-screen for TGF-b inhibitors: cytotoxicity in HepG2 cells; AID 588856; Potency, µM (titrated, usually from 46.1 µM), hits mostly cytotoxic; 0.76% of 410,000 active; HepG2 CAGA-GFP viability, ATP luminescence, 18 h
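CellTiter-Glo luminescence gave cytotoxicity after 18 hours at 37 degrees C. The cells were HepG2 CAGA-GFP in 1% FBS DMEM, stimulated with 500 pg/mL TGF-beta after compound addition. %Activity was normalised to no-cell wells (complete cell-killing) and DMSO (no toxicity), and curves were fitted and classified.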
DT40 TDP1 no CPT = qHTS for Inhibitors of human tyrosyl-DNA phosphodiesterase 1 (TDP1): qHTS in cells in absence of CPT. 15% of 420,000 active. DT40 Tdp1-/- hTDP1 cells, no CPT, ATP luminescence, 48 h. Potency, µM (doses to about 46.2 µM), usual class: inhibitors; also: nearly all actives have a fitted effect of over 55% in size
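Chicken DT40 Tdp1-/- cells complemented with human TDP1, screened without camptothecin (DMSO vehicle only), 400 cells/well. Compounds pin-transferred, cells incubated at 37 °C for at least 48 hr. Growth read as ATP-dependent luminescence (CellTiter-Glo, 30 min at RT).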
Each line names hits and unclear results; the compound was inactive in the other large screens. This is a sample that favours compounds with a hit; in the whole collection about 18% have one here. Unless noted, calls follow the shape of the dose curve; as a rule, active = well fitted curve in the direction sought with a large enough effect; inconclusive = small, poorly fitted or top-dose-only effect, or another doubt; inactive = no such curve, though single readings can be large; an effect the other way counts as inactive or inconclusive.

O=C(Cn1cc(S(=O)(=O)c2ccccc2)c(=O)c2cc(Cl)ccc21)Nc1ccc2c(c1)OCO2	DT40 TDP1 no CPT inconclusive (no result: IL1B secr inh)
CCNC(=S)NNC(=O)c1cc(-c2cccc(C)c2)nc2ccccc12	DT40 TDP1 CPT 21µM, DT40 TDP1 no CPT 7.3µM
C/C(=N\Nc1nc(C(C)(C)C)cs1)c1ccccc1	TGFb SMAD3 inh inconclusive, DT40 TDP1 CPT 23µM, DT40 TDP1 no CPT 23µM
O=C(COc1cccc(Cl)c1)Nc1ccccc1N1CCCCC1	DT40 TDP1 no CPT inconclusive
O=C(NCc1ccccn1)c1ccc(N2CCCC2=O)cc1	none
Cc1c(N=Cc2c(O)n(Cc3ccco3)c(=O)c3ccccc23)c(=O)n(-c2ccccc2)n1C	DT40 TDP1 CPT 21µM, DT40 TDP1 no CPT inconclusive
Cc1cc(C(=O)Nc2ccc(F)cc2)c2ccccc2n1	none
COC(=O)c1cccc(NC(=O)c2nsc3ccccc23)c1	DT40 TDP1 CPT inconclusive, DT40 TDP1 no CPT inconclusive (no result: TGFb SMAD3 inh, IL1B secr inh)
O=[N+]([O-])c1ccc(N2CCCCCC2)c([N+](=O)[O-])c1	none
COCCCn1cc(C(=O)c2cc(Br)ccc2O)cc(C#N)c1=O	DT40 TDP1 CPT inconclusive, DT40 TDP1 no CPT inconclusive
COc1ccccc1NC1=C(Cl)C(=O)N(c2ccccc2)C1=O	none
Nn1c(SCC(=O)NCC2CCCO2)nnc1-c1ccco1 (configuration not stated)	none
Cn1ncc2c(N3CCC(Cc4ccccc4)CC3)ncnc21	DT40 TDP1 CPT inconclusive, DT40 TDP1 no CPT 16µM
COC(=O)[C@@]1(Cc2ccccc2)[C@H]2c3cc(C(=O)N(C)C)n(CCO)c3C[C@H]2CN1C(=O)c1ccccc1	none (no result: TGFb SMAD3 inh, DT40 TDP1 CPT, IL1B secr inh, HepG2 viability, DT40 TDP1 no CPT)
Oc1ccc(N2CCN(c3nnnn3-c3ccccc3)CC2)cc1	DT40 TDP1 CPT inconclusive, DT40 TDP1 no CPT 21µM
CC(NC(=O)CCCCCNC(=O)N1CCn2c1nc1ccccc12)c1ccccc1 (configuration not stated)	DT40 TDP1 CPT 15µM, IL1B secr inh -53
Cc1ccc(NC(=O)CSc2nc3cc(C(=O)NCC4CCCO4)ccc3c(=O)n2CC2CCCO2)cc1 (configuration not stated)	DT40 TDP1 CPT inconclusive, DT40 TDP1 no CPT inconclusive (no result: TDP1 block)
COc1cccc(CNC(=O)c2cnn(-c3ncc4c(n3)-c3ccccc3CCC4)c2C)c1OC	DT40 TDP1 CPT inconclusive (no result: TGFb SMAD3 inh, TDP1 block, IL1B secr inh, HepG2 viability)
Cc1ccc(C2=Nc3ccccc3SC(c3cccc([N+](=O)[O-])c3)C2)cc1 (configuration not stated)	DT40 TDP1 CPT inconclusive, DT40 TDP1 no CPT 16µM
Cc1ccc(/C=C/c2onc(C)c2S(=O)(=O)N2CCC(C(=O)Nc3ccc(OC(F)(F)F)cc3)CC2)cc1	DT40 TDP1 CPT 11.6µM, DT40 TDP1 no CPT 13µM (no result: IL1B secr inh)
Cc1nc(CN(C)C(=O)c2cc(COc3ccc4ncccc4c3)on2)cs1	DT40 TDP1 CPT 5.8µM, DT40 TDP1 no CPT 5.8µM
O=C(NC(=S)N1CCCC1)c1ccc(Cl)cc1	none
S=C1NCN(Cc2ccco2)CN1	TGFb SMAD3 inh inconclusive
Cc1c(C(=O)N2CCN(c3ccc(C(F)(F)F)cn3)CC2)oc2ccccc12	DT40 TDP1 CPT 23µM, DT40 TDP1 no CPT 18µM
Cc1cc(NC(=O)c2cc3n(n2)C(C(F)(F)F)CC(c2ccc(Cl)c(Cl)c2)N3)no1 (configuration not stated)	DT40 TDP1 CPT inconclusive, DT40 TDP1 no CPT 21µM
Cn1c(=O)c2ccccc2n2c(=S)[nH]nc12	none
COc1ccc(NC(=O)C2CCCN(c3c4c(nc5ncnn35)CCC4)C2)cc1OC (configuration not stated)	DT40 TDP1 CPT inconclusive, DT40 TDP1 no CPT inconclusive
C/C(=N\NC(=O)c1c([N+](=O)[O-])c(C)nn1C)c1ccc(NC(=O)C2CCCC2)cc1	DT40 TDP1 CPT 0.16µM, DT40 TDP1 no CPT 0.18µM
O=C(N/N=C/c1ccc(F)cc1)c1cc(-c2ccc3c(c2)OCO3)n[nH]1	DT40 TDP1 no CPT 23µM (no result: TDP1 block)
CC1CCN(C(=O)Cn2c(=O)n(CCc3ccccc3)c(=O)c3ccccc32)CC1	DT40 TDP1 CPT 14.6µM, DT40 TDP1 no CPT 16.4µM
